In PubChem BioAssay (Tox21):
Inconclusive results are not listed. The source made the active and inactive calls. Unless noted, calls come from the whole dose curve; as a rule, active = well fitted curve in the direction sought with a large enough effect in the repeat runs; inconclusive = weak or mixed curves; inactive = no such curve, though single readings can be large; an effect the other way counts as inactive or inconclusive.

What was measured:
[1] = qHTS assay for small molecule agonists of the p53 signaling pathway (AID 651631; calls by dose curve; note: nearly all actives have a fitted effect of over 15% in size; note: potency is the fitted concentration of half-maximal effect)
Method in brief: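 Quantitative high-throughput format: 4,000 p53RE-bla HCT-116 cells/well, 5 h pre-incubation, 16 h compound exposure at 37 °C, 2 h room-temperature substrate step, fluorescence intensity measured.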

[2] = qHTS assay for small molecules that induce genotoxicity in human embryonic kidney cells expressing luciferase-tagged ATAD5 (AID 651632); note: nearly all actives have a fitted effect of over 15% in size
Method in brief: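 A rise in luciferase signal from ATAD5-tagged HEK293T cells marks genetic stress. Cells were exposed to compounds for 16 hr at 37C, 5% CO2, then luciferase was quantified after a 30 min room-temperature incubation with Amplite.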

[3] = qHTS assay for small molecule agonists of the p53 signaling pathway - cell viability (AID 651633; calls by dose curve; note: nearly all actives have a fitted effect of over 30% in size; note: potency is the fitted concentration of half-maximal effect)
Method in brief: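 p53RE-bla cells were treated with compound for 16 hours at 37 C. Cytotoxicity was then measured as CellTiter-Glo luminescence after 30 min at room temperature.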

[4] = qHTS assay for small molecule disruptors of the mitochondrial membrane potential - cell viability (AID 720634; calls by dose curve;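 note: human HepG2 liver cancer cells; series mostly up to about 83 µM; nearly all actives have a fitted effect of over 20% in size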)
Method in brief: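 Cytotoxicity was quantified from ATP content by CellTiter-Glo luminescence in the same wells as the MMP dye read-out. HepG2 (2,000 cells/well) were plated overnight and exposed to compounds for 1 hr at 37 C.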

[5] = qHTS assay for small molecule disruptors of the mitochondrial membrane potential (AID 720635); note: potency is the fitted concentration of half-maximal effect
Method in brief: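 HepG2 cells exposed to compound 1 hr at 37C, then Mito-MPS dye 30 min. Ratio read of aggregate (540/590 nm) versus monomer (490/535 nm) fluorescence.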

[6] = qHTS assay to test for compound auto fluorescence at 590 nm (red) in HepG2 cells (AID 720674)
Method in brief: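 HepG2 cells, 2,000 per well in MEM with 10% FBS, attached overnight at 37 C, then got 23 nL compound or DMSO. After 1 hr at 37 C, 5% CO2, red fluorescence was read at 540/590 nm against Rose Bengal sodium as reference.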

[7] = qHTS assay to test for compound auto fluorescence at 535 nm (green) in HepG2 cells (AID 720675)
[8] = qHTS assay to test for compound auto fluorescence at 460 nm (blue) in HEK293 cells (AID 720678)
Method in brief: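 Measured: blue fluorescence (Ex 405/Em 460 nm) of compound-treated HEK293 cells, incubated overnight at 37C with 5% CO2 and scaled to triamterene equivalents.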

[9] = qHTS assay to test for compound auto fluorescence at 590 nm (red) in HEK293 cells (AID 720679)
Method in brief: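 Using HEK293 cells at 2,000 per well, the screen added 23 nL of each compound after cell attachment and incubated overnight (37C, 5% CO2). The plate reader then captured red-label fluorescence, Ex/Em 540/590nm.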

[10] = qHTS assay to test for compound auto fluorescence at 535 nm (green) in HEK293 cells (AID 720680)
[11] = qHTS assay to test for compound auto fluorescence at 460 nm (blue) in HEK293 cell free culture (AID 720681)
Method in brief: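 Compounds were added to cell-free DMEM with 10% FBS and fluorescence read directly. The blue channel used 405 nm excitation and 460 nm emission, with triamterene as the reference fluorophore.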

[12] = qHTS assay to test for compound auto fluorescence at 535 nm (green) in HEK293 cell free culture (AID 720682)
Method in brief: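 Measurement is a direct plate read of green fluorescence (485 nm in, 535 nm out) after compound addition to serum-supplemented DMEM lacking cells, with fluorescein used to express intensities.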

[13] = qHTS assay to test for compound auto fluorescence at 590 nm (red) in HEK293 cell free culture (AID 720683)
Method in brief: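 Cell-free wells of DMEM with 10% FBS received compound, and intrinsic fluorescence was read at excitation/emission 540/590 nm. Values expressed as equivalence to Rose Bengal sodium.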

[14] = qHTS assay to test for compound auto fluorescence at 590 nm (red) in HepG2 cell free culture (AID 720684)
Method in brief: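 Rose Bengal sodium served as the reference for red signal. Test compounds were dispensed into serum-containing MEM (10% FBS) without cells, and plates were read at 540/590 nm.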

[15] = qHTS assay to test for compound auto fluorescence at 460 nm (blue) in HepG2 cell free culture (AID 720685)
Method in brief: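 Cell-free plates of MEM plus 10% FBS received 23 nL compound or DMSO vehicle; blue-channel (405/460 nm) intensity scored against triamterene as reference fluorophore.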

[16] = qHTS assay to test for compound auto fluorescence at 535 nm (green) in HepG2 cell free culture (AID 720686)
[17] = qHTS assay to test for compound auto fluorescence at 460 nm (blue) in HepG2 cells (AID 720687)
Method in brief: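 HepG2 cells in MEM with 10% FBS, attached overnight at 37 C, were exposed to compound or DMSO for 1 hr at 37 C, 5% CO2. Blue fluorescence was read at 405/460 nm, with triamterene as reference fluorophore.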

[18] = qHTS assay for small molecules that induce genotoxicity in human embryonic kidney cells expressing luciferase-tagged ATAD5 - cell viability (AID 651634; calls by dose curve; note: nearly all actives have a fitted effect of over 25% in size)
Method in brief: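 Cytotoxicity counter-readout: after 15.5 hr compound treatment at 37C, live-cell protease activity in ATAD5-luciferase HEK293T cells measured by CellTiter-Fluor fluorescence, 30 min development at 37C.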

[19] = biological target: Glucocorticoid receptor (Homo sapiens) (UniProt P04150); assay: qHTS assay to identify small molecule agonists of the glucocorticoid receptor (GR) signaling pathway (AID 720691; active = well fitted activation curve with a large enough effect in the signal ratio in the repeat runs, not every such curve was filed as active; the % refers to the signal ratio)
Method in brief: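 Agonist-mode qHTS in HeLa cells stably expressing a glucocorticoid-response-element beta-lactamase reporter. Fluorescence intensity read with FRET substrate (2 h, room temperature) after 18 h compound treatment at 37 C.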

[20] = biological target: Glucocorticoid receptor (Homo sapiens) (UniProt P04150); assay: qHTS assay to identify small molecule antagonists of the glucocorticoid receptor (GR) signaling pathway (AID 720692; active = well fitted inhibition curve with a large enough effect in the signal ratio in the repeat runs, not every such curve was filed as active; the % refers to the signal ratio; note: potency is the fitted concentration of half-maximal effect)
Method in brief: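 Inhibition of dexamethasone-driven (5 nM final) beta-lactamase expression was measured in GRE-reporter HeLa cells over 18 h at 37C. Fluorescence was read after 2 h with the B/G FRET substrate at room temperature.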
% is set by controls: 0 for no effect and ±100 for the full control effect.

Sequence of Glucocorticoid receptor (Homo sapiens) (P04150 whole entry, looked up): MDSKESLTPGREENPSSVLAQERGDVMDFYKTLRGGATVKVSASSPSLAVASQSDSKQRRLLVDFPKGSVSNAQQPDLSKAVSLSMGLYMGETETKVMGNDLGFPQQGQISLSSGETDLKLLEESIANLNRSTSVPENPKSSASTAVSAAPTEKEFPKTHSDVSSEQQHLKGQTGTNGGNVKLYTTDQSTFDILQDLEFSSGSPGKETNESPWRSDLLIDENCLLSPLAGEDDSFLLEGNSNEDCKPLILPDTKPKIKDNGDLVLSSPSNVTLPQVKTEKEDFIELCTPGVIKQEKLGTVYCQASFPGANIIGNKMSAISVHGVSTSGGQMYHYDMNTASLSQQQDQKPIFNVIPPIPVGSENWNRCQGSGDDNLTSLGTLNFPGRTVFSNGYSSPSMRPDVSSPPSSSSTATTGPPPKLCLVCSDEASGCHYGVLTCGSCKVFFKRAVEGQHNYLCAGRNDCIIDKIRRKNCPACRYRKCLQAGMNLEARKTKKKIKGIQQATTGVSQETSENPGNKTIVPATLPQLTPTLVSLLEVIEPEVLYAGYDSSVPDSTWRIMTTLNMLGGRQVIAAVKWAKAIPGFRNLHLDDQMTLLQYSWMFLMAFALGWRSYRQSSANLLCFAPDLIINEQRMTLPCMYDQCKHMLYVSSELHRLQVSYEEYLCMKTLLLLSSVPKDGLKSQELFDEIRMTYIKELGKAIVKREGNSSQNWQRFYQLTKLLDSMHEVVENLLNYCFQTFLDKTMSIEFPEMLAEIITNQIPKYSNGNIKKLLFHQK

Cc1ccc(NC(=O)c2ccc(CN3CCN(C)CC3)cc2)cc1Nc1nccc(-c2cccnc2)n1
active: Potency [5] 2.11 µM
inactive: Potency [1] | Potency [2] | Potency [3] | Potency [4] | outcome [6] | outcome [7] | Potency [8] | outcome [9] | outcome [10] | Potency [11] | outcome [12] | outcome [13] | outcome [14] | outcome [15] | outcome [16] | outcome [17]

C[Si](C)(C)O[Si](C)(C)O[Si](C)(C)C
inactive: Potency [1] | Potency [2] | Potency [3] | Potency [4] | outcome [6] | outcome [7] | Potency [8] | outcome [9] | outcome [10] | Potency [11] | outcome [13] | outcome [14] | outcome [15] | outcome [16] | outcome [17]

O=C(OCCCCCOC(=O)c1ccccc1)c1ccccc1
inactive: Potency [1] | Potency [2] | Potency [3] | Potency [18] | outcome [6] | outcome [7] | Potency [8] | outcome [9] | outcome [10] | Potency [11] | outcome [12] | outcome [13] | outcome [14] | outcome [15] | outcome [16] | outcome [17] | Potency [19]

Cc1cc(SC2=C(O)C[C@@](CCc3ccc(N)cc3)(C(C)C)OC2=O)c(C(C)(C)C)cc1CO
active: Potency [20] 54.9 µM
inactive: Potency [1] | Potency [2] | Potency [3] | Potency [4] | outcome [6] | outcome [7] | Potency [8] | outcome [9] | outcome [10] | Potency [11] | outcome [12] | outcome [14] | outcome [15] | outcome [16] | outcome [17]

O=C(OCCOCCOCCOC(=O)c1ccccc1)c1ccccc1
inactive: Potency [1] | Potency [2] | Potency [3] | Potency [18] | outcome [6] | outcome [7] | Potency [8] | outcome [9] | outcome [10] | Potency [11] | outcome [12] | outcome [13] | outcome [14] | outcome [15] | outcome [16] | outcome [17] | Potency [19] | Potency [20]

O=C(O)c1ccc2cc(O)ccc2c1
inactive: Potency [1] | Potency [2] | Potency [3] | Potency [4] | outcome [6] | outcome [7] | Potency [8] | outcome [9] | Potency [11] | outcome [12] | outcome [14] | outcome [15] | outcome [16] | outcome [17] | Potency [19]

CCN(CCCCOC(=O)c1ccc(OC)c(OC)c1)C(C)Cc1ccc(OC)cc1 (stereo not drawn)
inactive: Potency [1] | Potency [2] | Potency [18] | Potency [4] | Potency [5] | fluorescence, relative to Rose Bengal [6] 0.21% [at 18.6 µM] | fluorescence, % of fluorescein control [7] 0.0889% [at 18.6 µM] | fluorescence, % of triamterene [8] 0.0022% [at 18.6 µM] | fluorescence, % of fluorescent control [9] -0.338% [at 18.6 µM] | fluorescence, % of fluorescein [10] 0.0099% [at 18.6 µM] | fluorescence, % of fluorescent control [11] 0.0098% [at 18.6 µM] | activity change [12] 0.0553% [at 18.6 µM] | fluorescence, % of fluorescent control [13] -0.0979% [at 18.6 µM] | fluorescence, % of Rose Bengal [14] 0.006% [at 18.6 µM] | fluorescence, % of fluorescent control [15] 0.0055% [at 18.6 µM] | fluorescence, % of fluorescein control [16] 0.0076% [at 18.6 µM] | fluorescence, % of fluorescent control [17] 0.0432% [at 18.6 µM] | Potency [19] | Potency [20]

CCCCCCCCCCCCN1CCOCC1
inactive: Potency [1] | Potency [2] | Potency [3] | outcome [6] | outcome [7] | Potency [8] | outcome [9] | outcome [10] | Potency [11] | outcome [12] | outcome [13] | outcome [14] | outcome [15] | outcome [16] | outcome [17] | Potency [19] | Potency [20]

CC(C)(C)NCC(O)COc1ccc(NC(=O)NC2CCCCC2)cc1 (stereo not drawn)
inactive: Potency [1] | Potency [2] | Potency [3] | outcome [6] | outcome [7] | Potency [8] | outcome [9] | outcome [10] | Potency [11] | outcome [12] | outcome [13] | outcome [14] | outcome [15] | outcome [16] | outcome [17] | Potency [19] | Potency [20]

OCCCO
inactive: Potency [1] | Potency [2] | Potency [3] | Potency [18] | outcome [6] | outcome [7] | Potency [8] | outcome [9] | outcome [10] | Potency [11] | outcome [12] | outcome [13] | outcome [15] | outcome [16] | outcome [17] | Potency [19] | Potency [20]

COc1cc(C)c(Cc2cnc(N)nc2N)cc1OC
inactive: Potency [1] | Potency [2] | Potency [3] | Potency [18] | outcome [6] | outcome [7] | Potency [8] | outcome [9] | outcome [10] | Potency [11] | outcome [12] | outcome [14] | outcome [15] | outcome [16] | outcome [17] | Potency [19] | Potency [20]

CCCCCCCCCCCCCCCCC(=O)O
inactive: Potency [1] | Potency [2] | Potency [3] | Potency [4] | outcome [6] | outcome [7] | Potency [8] | outcome [9] | outcome [10] | Potency [11] | outcome [12] | outcome [13] | outcome [14] | outcome [15] | outcome [16] | outcome [17] | Potency [19]

Clc1cc(Cl)c2c(c1)N=C1CCCCCN1C2
inactive: Potency [1] | Potency [2] | Potency [3] | Potency [18] | outcome [6] | outcome [7] | Potency [8] | outcome [9] | outcome [10] | Potency [11] | outcome [12] | outcome [13] | outcome [15] | outcome [16] | outcome [17] | Potency [19] | Potency [20]

COC(=O)C(C)(C)C
inactive: Potency [1] | Potency [2] | Potency [3] | Potency [4] | outcome [6] | outcome [7] | Potency [8] | outcome [9] | outcome [10] | Potency [11] | outcome [12] | outcome [14] | outcome [15] | outcome [16] | outcome [17] | Potency [19] | Potency [20]

CC1(COc2ccc(CC3SC(=O)NC3=O)cc2)CCCCC1 (stereo not drawn)
inactive: Potency [2] | outcome [7] | Potency [8] | outcome [9] | Potency [11] | outcome [14] | outcome [15] | outcome [16] | outcome [17]
active: Potency [1] 33.5 µM | Potency [3] 26.6 µM | Potency [5] 6.68 µM
